Laboratory results: ChEMBL document CHEMBL3988442, “University of Dundee, Small-Polar-MMV Screening Library” (2021)
About 13,000 (27%) of roughly 48,000 compounds showed an effect of 50% or more. The list shows a part of the results.

Each compound was assayed on Wolbachia pipientis (assay: Anti-Wolbachia Cell-Based Screen). Conditions: 5 µM.
Type: functional
Set-up: scale not given: in the data most compounds retested in dose-response had high values

SMILES | Percent Effect
CO[C@H]1CCN(c2ncccn2)[C@H]1Cc1ccccc1 | 1.779%
O=C1NCCN(CC2CC2)C12CCN(Cc1ccc3c(c1)OCO3)CC2 | -10.73%
CC(C)CN1CCS(=O)(=O)[C@@H]2CCN(S(=O)(=O)c3ccccc3)CC[C@@H]21.O=C(O)C(F)(F)F | -6.866%
CCSC1=Nc2c(cnn2-c2ccc(Cl)cc2)C2=NCCCN12 | 119%
N#Cc1ccc(N2CCC(c3nc(C(F)(F)F)c[nH]3)CC2)nc1 | -13.67%
O=C(c1cc2c(s1)CCC2)N1CCC(c2cnccn2)CC1 | 151.2%
O=C(c1ccc(C2CCCO2)s1)N1CCCOCC1 (stereo not drawn) | 7.048%
CN(C)c1ccc(C(=O)N2CCCC2c2ccc(Cl)cc2)cc1 (stereo not drawn) | 5.929%
OCCc1cc(CC2(NCc3ccc(C(F)(F)F)cc3)COC2)no1 | 1.711%
Cc1c(C2CC2)n[nH]c1NC(=O)C1CCCN(C(=O)NCC(C)C)C1 (stereo not drawn) | 117.7%
CNc1nc(C(=O)N2CCCC(CO)(CCCOC)C2)cs1 (stereo not drawn) | -13.19%
COc1c(C)cnc(CN(C)C(=O)Nc2ccc3c(c2)CCO3)c1C | 3.992%
NC(=O)c1cc(C2CCCN(C(=O)CCc3cscn3)C2)n[nH]1 (stereo not drawn) | 0.5679%
CCc1ncc2c(n1)CN(C(=O)CNC(=O)C(C)C)C2 | -10.3%
CO[C@@H]1CC[C@H]2[C@H]1OCCN2C(=O)c1ccc(C)nc1.O=C(O)C(F)(F)F | 2.504%
CNC(=O)Cc1noc(Cc2cccc(Cl)c2)n1 | 10.38%
Cn1ncnc1CNC1CCCc2cc(F)ccc21 (stereo not drawn) | -3.531%
O=S(=O)(N1CCOCC1)N1CCOC(CCc2ccccc2)C1 (stereo not drawn) | -18.19%
CCc1c(C(=O)N2CCNC(=O)C2)cnn1C(C)(C)C | 104.8%
Cc1ncc2c(n1)CN(Cc1noc(C3CC3)n1)CC2 | 2.312%
c1nc2n(c1CN1CCOCC1)CCN(C1CCOC1)CC2 (stereo not drawn) | -7.987%
Cc1ccc(C(=O)Nc2ccccc2F)n1C | 94.36%
CC(=O)N1CCCC1c1nc(N(C)C)ncc1-c1ccccc1 (stereo not drawn) | 120.4%
COc1cc(CNC(=O)C(C)SC)cc(Br)c1OC (stereo not drawn) | 11.13%
Cc1ccc(CNC(=O)c2nc3c(o2)CN(C(=O)c2cccnc2)C3)o1.O=C(O)C(F)(F)F | -4.272%
CCC(C)NS(=O)(=O)Cc1cccc(NC(=O)C2=CCCC2)c1 (stereo not drawn) | -11.93%

SMILES | Percent Effect
CCCOCCN1CCc2[nH]c(-c3ccc(OC)cc3)nc2C1 | 0.5641%
Cc1cccc(C(=O)N2CCN(c3ccccc3F)CC2)n1 | -20.73%
CC(=O)NC1CCN(C(=O)c2cnc(COc3ccccc3)nc2O)C1 (stereo not drawn) | 1.868%
CN(C)CCOCC1CN(C(=O)c2cscn2)Cc2ccnn2C1 (stereo not drawn) | -0.6425%
Cc1ccccc1CN(CCN(C)C)Cc1ccc(S(C)(=O)=O)cc1 | -5.606%
CN(CC(=O)NCC(F)(F)F)Cc1cccc2c1OCCO2 | -18.06%
CCn1ncnc1C1CC(=O)NCc2nc(N3CCCC3)sc21 (stereo not drawn) | 88.25%
CCCn1cc(-c2cc(C(=O)N(C)C)c3ccc(C)cc3n2)cn1 | 103.4%
CC(C)(C)C(=O)NCC(=O)NC1CC(c2cccc(Cl)c2)C1 (stereo not drawn) | -7.236%
CCNC(=O)N1C[C@@H]2OCC(=O)N(Cc3cccnc3)[C@@H]2C1 | -2.175%
CCS(=O)(=O)c1ccc(N2CCC(NC(=O)C3CCCCC3)CC2)cc1 | 14.13%
COc1cc(F)c(NCc2nc3ccccc3n2C)cc1OC | 108.7%
CCSc1ncc(Cl)c(C(=O)NC(CCSC)C(=O)O)n1 (stereo not drawn) | 88.5%
Cc1noc(C)c1C(=O)NCCN1CCOCC1 | 15.76%
Cc1ccc(F)c(OC2(C(=O)O)CCN(C(=O)c3ccncc3)CC2)c1 | 12.09%
CC(C)N1CCC(N2CCOC3(CCCC3)C2)C1=O (stereo not drawn) | 10.32%
Cl.Cn1nc(C2CCCN(Cc3cccs3)C2)c2nccnc21 (stereo not drawn) | 122.9%
Cn1cc(-c2cccc(CNC(=O)N3CCC[C@@H]3CO)c2)cn1 | -23.52%
CCN(C(=O)CN1CCN(CC(C)O)CC1)C1=CCCCC1 (stereo not drawn) | -11.46%
Cn1ccnc1COc1ccc(CSc2nnnn2C2CC2)cc1 | -14.27%
CC1(C)CCN(Cc2ccccc2-c2nc(C(C)(C)C)cc(=O)[nH]2)C1 | -0.3128%
Cc1cc(C2CCCN(CCCS(C)(=O)=O)C2)n[nH]1 (stereo not drawn) | 81.87%
CCCc1nc(C)c(C(=O)NCCN2CCOCC2)s1 | 118.3%
O=C(c1cccnc1)N1CCCC1C1CCN(Cc2ccccc2)CC1 (stereo not drawn) | -39.09%
CC1=Nc2c(c(O)nn2C(C)C)C(c2cccnc2)S1 (stereo not drawn) | 138.8%
COCCOc1cc(C(=O)N2CC(C)c3ccccc32)ccn1 (stereo not drawn) | -1.249%

SMILES | Percent Effect
CC(C)c1cc2c(O)nc(CSCC(=O)O)nc2s1 | 30.38%
Cc1nc(O)cc([C@@H]2CN(C(=O)C3CC3)C[C@H]2c2ccccc2F)n1 | 114.1%
c1cnc2[nH]c(C3CCCC3)c(CN3CCCCC3)c2c1 | 61.56%
CN(Cc1ccsc1)C(=O)c1nc(N2CCCCC2)ncc1Cl | 3.668%
O=C(NCc1cccs1)c1nc2c(o1)CN(C(=O)c1cccnc1)C2.O=C(O)C(F)(F)F | 7.988%
CNS(=O)(=O)CCCN1CCN(C(C#N)c2ccccc2)CC1 (stereo not drawn) | 112.4%
Cc1noc(C)c1CCN1CCCC1c1nc2cc(F)ccc2[nH]1 (stereo not drawn) | -25.67%
O=C(C1CCOC1)N1CCC2(CC1)COCCN(Cc1ccncc1)C2.O=C(O)C(F)(F)F.O=C(O)C(F)(F)F (stereo not drawn) | -2.392%
CSc1ccccc1C(=O)NCc1cc2n(n1)CCCN(CC(C)C)C2 | -7.136%
CCn1cc(-c2cc(C(F)F)n3nc(CC(=O)O)nc3n2)cn1 | 108.3%
Cc1ccc2c(c1)OC(C)CN2C(=O)CCc1cccnc1 (stereo not drawn) | 9.162%
CCC[C@@H]1CN(C(=O)c2conc2-c2ccccc2)C[C@H]1N(C)C | -6.905%
Cc1cccc(OCC2CCCN(C(=O)CN(C)C3CCNCC3)C2)c1 (stereo not drawn) | -1.159%
Cc1nccn1-c1cc(CNS(=O)(=O)N2CCCC(C)C2)ccn1 (stereo not drawn) | 1.62%
F[C@@H]1CN(C2CCC2)C[C@@H]1OCc1nc2ncccc2[nH]1 | 0.839%
OC[C@@H]1CCCN1c1ccc(-c2nc(COc3ccccc3)no2)cn1 | -5.727%
CCN(CC)C(=O)Cn1c(C)cc2nc(SC)n(CC(C)C)c(=O)c21 | 2.572%
CN1[C@@H](C(=O)NCC2CC2)C[C@H]2CN(Cc3ccsc3)C[C@H]21.O=C(O)C(F)(F)F.O=C(O)C(F)(F)F | 106.3%
Cn1cccc(NC(=O)NCc2cccc(CO)c2)c1=O | -1.059%
COc1cc(C)nc(N2CCN(C(=O)c3ccc[nH]3)CC2)n1 | 4.964%
COc1cccc([C@H]2CN(C(=O)c3noc4c3CCCC4)C[C@@H]2N)c1 | -1.914%
COC(=O)c1sccc1S(=O)(=O)NCCC(O)c1ccoc1 (stereo not drawn) | 6.712%
CN(Cc1ncc[nH]1)CC1CCOc2ccccc2C1 (stereo not drawn) | 5.15%
COCc1noc(Cn2ccc3ncccc3c2=O)n1 | 1.423%
Cn1nc(C2CCCN(C(=O)CO)C2)cc1O (stereo not drawn) | -7.33%
CC(Sc1nnc(C2CC2)n1CC(N)=O)c1ccc(F)c(Cl)c1 (stereo not drawn) | -2.548%

SMILES | Percent Effect
NC(=O)CN(CC1CCOC1)C1CC1 (stereo not drawn) | 12.45%
CC(C)C(O)CNC(=O)Nc1cccc(-c2nccs2)c1 (stereo not drawn) | 0.8901%
CCN1CC(CN(C)Cc2nc(-c3ccc(F)cc3F)oc2C)CC1=O (stereo not drawn) | 223.2%
Cc1nnc(SC2CCN(c3sccc3C#N)C2=O)s1 (stereo not drawn) | 109.2%
Cc1ccc2c(n1)N(CCn1cccn1)CCN(C(=O)NC1CC1)C2.O=C(O)C(F)(F)F | 12.45%
Cc1ccc(CC(=O)N2CC[C@@H]3NC(=O)CC[C@@H]32)cc1 | -5.727%
Cc1nc(CNC(=O)NCC(F)(F)F)oc1C | 5.267%
O=C(c1ccc(=O)[nH]n1)N1CCc2ccccc21 | 6.411%
CC(NC(=O)NCc1ccc(Cl)cc1)c1ccccn1 (stereo not drawn) | 9.197%
CC(C)NC(=O)N1C[C@H](OCc2cccnc2)[C@H]2COC[C@H]21.O=C(O)C(F)(F)F | 112.7%
Cn1c(=O)[nH]c(=O)n2c(CC(=O)NCc3ccccc3)cnc12 | 108.8%
Cc1nc(C2CCCN2C(=O)Cn2cncn2)no1 (stereo not drawn) | 83.95%
Cc1cc(C)n(CC2CCCN2Cc2cscn2)n1 (stereo not drawn) | -19.73%
CCC(=O)Nc1cccc(OCC(=O)N(C)Cc2nc(C)c[nH]2)c1 | -12.77%
Cc1noc(C)c1-c1cnc(CC2CCN(C(=O)c3cc[nH]n3)C2)cn1 (stereo not drawn) | -12.99%
Cc1cnn(-c2cccc(N3CCCCC3)n2)c1 | -2.755%
COc1ccccc1CC(=O)N1CC[C@@]2(CCCO2)[C@@H](OC)C1 | 3.075%
CCc1cnc(NCC(CC)N2CCOCC2)nc1 (stereo not drawn) | 14.29%
Cc1ncc(C)c(N2CCC(CCc3ccccc3)(C(=O)O)CC2)n1 | 1.128%
Cn1ncc2c1C(COCC1CC1)CN(Cc1ccsc1)C2 (stereo not drawn) | 99.94%
O=C(NCc1cccs1)[C@]12COC[C@H]1CN(c1ncccn1)C2.O=C(O)C(F)(F)F | -12.11%
CC(=O)N1CCCN(C(=O)c2csc(-c3ccc(C)cc3C)n2)CC1 | -4.506%
CCCn1cc(C(=O)N2CCCC2(C)c2nc(C)cc(C)n2)cn1 (stereo not drawn) | 137.7%
Cc1cnc(CNC(=O)NCCOc2ncccc2Cl)s1 | 0.4061%
O=C1CCC(c2nc(C3CCNCC3)no2)N1 (stereo not drawn) | 104.8%
